How the values were obtained:
[1] = test system: Human papillomavirus type 1a protein E7 (residues 44-93); assay: small molecules binding HPV E7 44-93 – biochemical, small-molecule microarray, residues 44-93, 635 nm fluorescence, primary screen (AID 1108); details: fluorescence 635 nm, higher = more signal;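 also: E7 fragment applied at 1 µg/mL in TBST for 1 h at 4 C; score combines spot fluorescence with its signal to noise ratio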
[2] = hepatitis C replication reporter changes, two-sided – Huh7 cells, luciferase reporter, HCV replication inhibitor project, primary screen (AID 1109); details: Huh7 HCV replicon luciferase reporter, 48 h; higher = more signal;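 also: huh7 hepatoma cells harbouring a luciferase neomycin HCV replicon reporter; luciferase luminescence as measure of HCV replicon replication; test concentration not given here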
[3] = target: Left-right determination factor 2 (Homo sapiens) (UniProt O00292); assay: small molecules binding LEFTY2 protein – biochemical, small-molecule microarray, 635 nm fluorescence scan, primary screen (AID 1110); details: higher = more signal
Chain of Left-right determination factor 2 (Homo sapiens) (O00292 whole entry, looked up): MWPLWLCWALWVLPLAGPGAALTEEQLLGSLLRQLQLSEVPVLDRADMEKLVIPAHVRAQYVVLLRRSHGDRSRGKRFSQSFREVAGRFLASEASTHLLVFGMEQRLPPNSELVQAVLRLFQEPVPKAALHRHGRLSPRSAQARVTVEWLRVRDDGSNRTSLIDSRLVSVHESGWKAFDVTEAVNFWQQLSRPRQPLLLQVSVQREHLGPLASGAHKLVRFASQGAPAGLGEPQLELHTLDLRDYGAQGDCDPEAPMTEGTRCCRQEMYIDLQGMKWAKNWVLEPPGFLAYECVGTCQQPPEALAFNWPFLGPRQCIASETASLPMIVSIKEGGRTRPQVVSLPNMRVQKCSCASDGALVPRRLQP

[4] = target: Calmodulin-1 (Homo sapiens) (UniProt P0DP23); assay: small molecules binding calmodulin-1 with EGTA – biochemical, small-molecule microarray, Cy5-labelled CALM1, profiling panel (AID 1111); details: Cy5-CALM1 binding fluorescence, higher = more signal;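 also: labelled calmodulin applied in Tris saline Tween buffer holding calcium plus EGTA and DTT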
[5] = target: Calmodulin-1 (Homo sapiens) (UniProt P0DP23); assay: small molecules binding Ca-loaded calmodulin-1 – biochemical, small-molecule microarray, Cy5-labelled CALM1, plus calcium, artefact control for SMM control-protein annotation, profiling panel (AID 1112); details: Cy5-CALM1 binding fluorescence, higher = more signal;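 also: score merges spot fluorescence with signal to noise from triplicate slides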
[6] = probe aWnt5a binding to arrayed compounds – biochemical, biotinylated probe, 635/667 nm fluorescence, primary screen (AID 1113); details: small-molecule microarray, higher = more signal;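 also: score merges 667 nm fluorescence intensity with signal-to-noise per printed feature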
[7] = probe aShh binding to arrayed compounds – biochemical, biotinylated probe, 635/667 nm fluorescence, primary screen (AID 1114); details: small-molecule microarray, higher = more signal;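 also: probe is biotin-labelled aShh protein from a stem cell growth factor screen; measures binding of labelled protein to compounds printed on the slide; score merges feature fluorescence at 667 nm with signal-to-noise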
[8] = probe aNog binding to arrayed compounds – biochemical, biotinylated probe, 635/667 nm fluorescence, primary screen (AID 1115); details: small-molecule microarray, higher = more signal;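 also: probe is biotinylated aNog protein used at 0.15 µg/mL for 1 h at 4 C; z-score combines 667 nm fluorescence of each spot with its signal to noise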
[9] = target: Torsin-1A-interacting protein 1 (Homo sapiens) (UniProt Q5JTV8); assay: compound microarray binding of lysate hLAP1 – cell lysate, small-molecule microarray, COS7 lysate, 635/667 nm fluorescence, primary screen (AID 1116); details: 635 nm fluorescence, higher = more signal
Chain of Torsin-1A-interacting protein 1 (Homo sapiens) (Q5JTV8 whole entry, looked up): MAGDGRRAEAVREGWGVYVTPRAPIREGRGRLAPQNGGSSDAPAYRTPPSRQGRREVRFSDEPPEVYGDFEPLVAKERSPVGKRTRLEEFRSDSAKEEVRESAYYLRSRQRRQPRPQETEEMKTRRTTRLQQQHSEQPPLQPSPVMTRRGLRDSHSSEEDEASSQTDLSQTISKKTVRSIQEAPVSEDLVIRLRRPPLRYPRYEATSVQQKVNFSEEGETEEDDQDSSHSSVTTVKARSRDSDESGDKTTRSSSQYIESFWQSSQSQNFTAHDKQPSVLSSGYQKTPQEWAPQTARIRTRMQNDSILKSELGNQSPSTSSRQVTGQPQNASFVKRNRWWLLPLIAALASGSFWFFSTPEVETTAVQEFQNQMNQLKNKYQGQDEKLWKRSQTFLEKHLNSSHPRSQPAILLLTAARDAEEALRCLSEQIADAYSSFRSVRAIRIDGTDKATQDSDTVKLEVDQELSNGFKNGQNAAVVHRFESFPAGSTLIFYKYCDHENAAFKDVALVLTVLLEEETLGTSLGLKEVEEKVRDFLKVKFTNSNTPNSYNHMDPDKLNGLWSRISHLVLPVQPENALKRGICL

[10] = target: Alpha-bungarotoxin (Bungarus multicinctus) (UniProt P60615); assay: compounds binding labelled alpha-BTX control protein – biochemical, small-molecule microarray, Alexa647 label, 635/667 nm fluorescence, artefact control for SMM control protein annotation, profiling panel (AID 1117); details: alpha-BTX-A647 binding fluorescence, higher = more signal
Chain of Alpha-bungarotoxin (Bungarus multicinctus) (P60615 whole entry, looked up): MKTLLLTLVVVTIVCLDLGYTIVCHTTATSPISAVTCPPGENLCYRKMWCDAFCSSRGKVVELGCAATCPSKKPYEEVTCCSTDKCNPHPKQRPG

Structure (SMILES) | composite z-score [1] | z-score [2] | composite z-score [3] | composite z-score [4] | composite z-score [5] | composite z-score [6] | composite z-score [7] | composite z-score [8] | composite z-score [9] | composite z-score [10]
C=CC[C@@]1(C(=O)N(C)C)N=C(c2ccc(OCCCO)cc2)O[C@@H]1c1ccccc1 | 0.242 | -0.624 | 0.191 | 0.401 | 0.621 | 0.233 | 0.246 | -0.42 | 0.961 | 0.826
CN1C(=O)[C@]2(CCC(=O)OC(C)(C)C)N=C(c3ccc(OCCCO)cc3)O[C@@H]2c2ccccc21 | 1.45 | -2.88 | -0.0515 | 0.147 | -0.0006 | 0.0279 | 0.275 | 0.346 | 0.973 | 1.14
CO[C@H]1O[C@H](CO)[C@@H](OC(=O)Nc2ccc(C(F)(F)F)cc2)[C@H](OC(=O)Nc2ccccc2-c2ccccc2)[C@H]1OC(=O)Nc1ccccc1-c1ccccc1 | 1.47 | -3.83 | 0.24 | 1.59 | -0.135 | -0.0445 | 0.0121 | -0.136 | 0.731 | 1.36
O=C1OCCC/C=C\[C@H]2OC34C=CCN(Cc5ccccc5)C(=O)[C@H]3N(CCCCCO)C(=O)[C@@H]4C12 (stereo not given in full) | -0.486 | -1.06 | -0.296 | -1 | -0.775 | -0.169 | 0.0121 | 0.0847 | 2.22 | -1.57
CN(C)C(=O)[C@]1(Cc2ccccc2)N=C(c2ccc(OCCCO)cc2)O[C@@H]1c1ccccc1 | 1.49 | -1.88 | -0.0054 | 1.25 | 0.529 | 0.0317 | -0.214 | 1.43 | 1.8 | 0.917
[N-]=[N+]=NCc1ccccc1C[C@@]1(C(=O)O)N=C(c2ccc(OCCCO)cc2)O[C@@H]1c1ccccc1CN=[N+]=[N-] | 1.39 | -1.84 | 0.219 | 0.973 | -0.0107 | 0.0676 | 0.0121 | -0.56 | 0.74 | 1.27
Cc1ccc(S[C@]2(C(=O)NC3CC3)CC(=O)N(Cc3cc(C(F)(F)F)cc(C(F)(F)F)c3)[C@@H]2c2ccc(CO)cc2I)cc1 | 0.769 | -1.67 | -0.175 | 0.102 | -0.213 | 0.472 | -0.19 | 1.65 | 0.0541 | 0.665
COCCOC(=O)N1C(=O)[C@@]2(c3cc(C#CC4(O)CCCCCC4)ccc31)[C@H](C(=O)N1CCc3cc(OC)c(OC)cc3C1)[C@H]1C(=O)O[C@H](c3ccccc3)[C@H](c3ccccc3)N1[C@@H]2c1ccc(O)cc1 | 1.02 | -1.01 | 0.729 | 0.621 | -0.394 | -0.0512 | 0.191 | -0.411 | 1.12 | 1.17
CC(C)c1ccc(NN2C(C(O)C(C)C)C=CC3C(=O)N(c4ccccc4)C(=O)C32)cc1 (stereo not given) | 0.713 | 2.43 | 0.136 | 2.1 | 0.721 | 0.168 | 0.998 | 1.8 | 0.817 | 1.49
C=CCC(OC(C)=O)[C@@H]1[C@@H](N(Cc2ccc(-c3cccc(C(F)(F)F)c3)o2)C(=O)Cc2ccc(OC)cc2)c2cc(OCCCO)ccc2N1C(=O)c1ccc2ccccc2n1 (stereo not given in full) | -0.551 | 0.185 | -0.323 | -0.698 | -0.605 | -0.0017 | -0.0904 | 0.227 | -0.366 | -0.362
Cc1ccccc1C(O)C1C=CC2C(=O)N(c3ccccc3)C(=O)C2N1Nc1ccccc1F (stereo not given) | 1.34 | 1.97 | -0.0612 | 2.36 | 0.789 | 0.156 | 0.232 | 1.81 | 1.78 | 1.83
COCCOC(=O)N1C(=O)[C@@]2(c3cc(C#CCC(C(=O)OC)C(=O)OC)ccc31)[C@H](C(=O)N1CCc3cc(OC)c(OC)cc3C1)[C@H]1C(=O)O[C@H](c3ccccc3)[C@H](c3ccccc3)N1[C@@H]2c1ccc(O)cc1 | 1.4 | -0.649 | 1.17 | 0.442 | -0.406 | 0.0718 | 0.0326 | -0.537 | 0.965 | 0.906
CCCCC(O)C1C=CC2C(=O)N(C)C(=O)C2N1Nc1ccccc1 (stereo not given) | 1.18 | -0.413 | -0.431 | 0.259 | 0.032 | 0.0044 | -0.301 | -0.0683 | 1.02 | 0.27
CN(C)CCCC[C@@H]1NC(=O)[C@@H]2C[C@H](C(=O)NCCCCCCNC(=O)CS)[C@H](c3cccc(OCCO)c3)N2C1=O | -0.275 | -0.149 | 0.0929 | -0.172 | -0.221 | -0.0478 | -0.209 | -0.103 | 0.947 | 0.0727
C#CCN=C(N)N | 0.69 | -0.613 | 1.11 | -0.617 | -0.736 | -0.131 | -0.0813 | -0.226 | 0.622 | 0.0757
CCOC(=O)C1=C[C@@H](C(C)(C)C)N(S(=O)(=O)c2ccc(C)cc2)[C@H]1c1ccccc1Cl | 0.694 | -1.8 | 0.633 | 1.95 | 0.84 | 0.1 | -0.177 | 0.527 | 1.13 | 1.73
COC(=O)[C@@]1(Cc2ccccc2CN=[N+]=[N-])COC(c2ccc(OCCCO)cc2)=N1 | -0.273 | -0.221 | -2.75 | -0.759 | 0.0354 | -0.292 | 1.69 | 0.199 | 0.202 | 3.02

Structure (SMILES) | composite z-score [1] | z-score [2] | composite z-score [3] | composite z-score [4] | composite z-score [5] | composite z-score [6] | composite z-score [7] | composite z-score [8] | composite z-score [9] | composite z-score [10]
CC(C)C[C@@H]1NC(=O)[C@@H]2C[C@H](C(=O)NCCCC[N+](C)(C)C)[C@H](c3ccc(O)cc3)N2C1=O | 0.39 | -0.996 | 1.05 | -0.928 | -0.768 | 0.0031 | 0.199 | 0.114 | 1.24 | 0.789
CN(C)C(=O)[C@]1(Cc2ccccc2CN=[N+]=[N-])N=C(c2ccc(OCCCO)cc2)O[C@@H]1c1ccccc1N=[N+]=[N-] | 1.44 | -1.6 | -0.472 | 1.71 | 0.422 | -0.0161 | 0.0639 | 0.526 | 0.609 | 1.14
COCCOC(=O)N1C(=O)[C@@]2(c3cc(C#CC4=CCCCC4)ccc31)[C@H](C(=O)N1CCc3cc(OC)c(OC)cc3C1)[C@H]1C(=O)O[C@H](c3ccccc3)[C@H](c3ccccc3)N1[C@@H]2c1ccc(O)cc1 | 1.42 | -0.934 | 0.761 | 1.74 | 0.673 | 0.18 | 0.482 | 0.707 | 1.34 | 0.967
O=C1N(CCS(=O)(=O)c2ccccc2)c2ccccc2[C@@H]2OC(c3ccc(OCCCO)cc3)=N[C@]12CCS(=O)(=O)c1ccccc1 | 1.38 | 0.182 | 0.8 | 1.67 | 0.176 | 0.0142 | 0.109 | 0.0373 | 2.17 | 1.67
C=CCC(OC(C)=O)[C@@H]1[C@@H](N(Cc2ccc(-c3cccc(C(F)(F)F)c3)o2)C(=O)Cc2ccc(F)cc2)c2cc(OCCCO)ccc2N1C(=O)c1ccc2ccccc2n1 (stereo not given in full) | -0.848 | -0.937 | -0.0009 | -0.297 | 0.195 | -0.0462 | -0.185 | -0.172 | 0.0265 | -0.124
C[C@@H](OCc1ccccc1)C1NC(=O)[C@@]23C(=O)N[C@@H](Cc4ccccc4)C2[C@H](C)[C@@]2(C)O[C@H]2C3/C=C/C/C=C\CNC(=O)[C@H](Cc2ccccc2)NC1=O (stereo not given in full) | -0.677 | -0.963 | 0.226 | -0.629 | -1.15 | -0.035 | -0.304 | -0.289 | 0.252 | -0.753
NC(=O)[C@@]1(CCS(=O)(=O)c2ccccc2)COC(c2ccc(OCCCO)cc2)=N1 | -0.244 | -0.806 | -0.323 | 1.12 | 0.549 | -0.0495 | 0.138 | -0.359 | 0.512 | 0.768
CCCC[C@H]1OB(O)C[C@H]2C1=C(C)C[C@H]1C(=O)C=CC(=O)[C@H]12 | 1.04 | -2.52 | 0.686 | -0.321 | -0.741 | -0.132 | 0.0278 | -0.109 | 0.0514 | 0.178
CCOC(=O)C1=CCC(c2cc3ccccc3[nH]2)N(S(=O)(=O)c2ccccc2[N+](=O)[O-])C1 (stereo not given) | 0.833 | -1.86 | -0.335 | -0.115 | -0.472 | 0.0839 | 0.0121 | -0.142 | 0.161 | 1.97
O=C(NCCO)C1=C[C@H](Oc2ccccc2I)[C@@H](O)[C@H](NCc2ccc(F)cc2)C1 | -0.938 | -3.66 | 0.949 | -0.815 | -2.87 | -0.237 | -0.262 | -0.0542 | 5.01 | -0.89
Cc1ccc(S[C@]2(C(=O)NCCCN(C)C)CC(=O)N(Cc3ccccc3Cl)[C@@H]2c2ccc(CO)cc2I)cc1 | -0.177 | -1.55 | -1.7 | 0.0681 | 0.283 | -0.1 | -0.0681 | 0.692 | 0.49 | 2.46
O=C1C2C=CC(C(O)c3cccs3)N(Nc3ccccc3)C2C(=O)N1c1ccccc1 (stereo not given) | 0.407 | -1.09 | 0.253 | 0.297 | -0.971 | 0.0135 | 0.0469 | 0.371 | 0.403 | 0.38
C=CC[C@]1(C(=O)OC)N=C(c2ccc(OCCCO)cc2)O[C@H]1c1ccccc1N=[N+]=[N-] | 1.06 | 0.452 | 0.786 | 0.592 | -0.357 | 0.194 | 0.598 | 1.7 | 0.387 | 0.935
COCCCNC(=O)[C@@H]1c2ccccc2C(=O)N(Cc2cc(C(F)(F)F)cc(C(F)(F)F)c2)[C@H]1c1ccc(CO)cc1 | 0.0861 | -0.293 | -0.323 | 0.0808 | 0.232 | -0.105 | 0.0091 | 0.896 | 0.208 | -0.543
COC(=O)[C@@]1(Cc2ccccc2)[C@H]2c3cc(C(=O)N4CCCC4)n(Cc4ccc(C(F)(F)F)nc4)c3C[C@H]2CN1C(=O)c1ccccc1 | 1.46 | -2.59 | -0.208 | 1.96 | 0.836 | 0.288 | 1.36 | 1.48 | 0.658 | 1.56
CCN(CC)c1ccc(N2CC=CC34O[C@@H]5C=CCOC(=O)[C@@H]5[C@H]3C(=O)N(CCO)[C@@H]4C2=O)cc1 (stereo not given in full) | -0.73 | 0.466 | -2.26 | -0.97 | 0.266 | -0.25 | 0.0756 | -0.338 | 0.422 | -1.29
COc1ccc([Si](C)(C)[C@H]2[C@H](CCn3cc([C@H](O)c4ccccc4)nn3)O[C@@]3(C(=O)N(C)c4c(Br)cc(C)cc43)[C@@H]2C)cc1 | -0.0087 | -4.19 | 0.285 | 0.0287 | -0.0094 | -0.124 | 0.0796 | -0.411 | 0.088 | 0.14

— PubChem BioAssay
